Experimental data reported in the supplement of paper PMC10849652.
About 7,900 targets were measured; listed, in parts, are those with a hit and a random draw of the rest. About 0.6% of all pairs of compound and target were hits. A number with no mark means an inactive call.

Key:
Test in all cases: log2 fold change, soluble protein after heating vs DMSO (PISA); higher = thermal stabilisation; K562 cells, 10 uM, 30 min; active = over 0.2 and 3.5 SD of the protein, either way, in both replicates (recomputed)
[1] = compound: COC1=CC=C(C=C1)CN2C=CC3=C2C=C(C=C3)C(=O)NO
How it was run: (§1)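 Soluble protein was defined as the supernatant after 21,000xg for 90 min. It came from K562 cells at 2×10^6 cells/mL given 10 μM compound for 30 min, heated in aliquots for 3 min across 48°C-58°C, pooled, and extracted in PBS with 0.5% NP-40 at 4°C, and was quantified by TMTpro 16plex LC-MS/MS with equalised channel sums. Thermal stability against control samples, from duplicates, is reported as log2 fold change.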

[2] = compound: CON(C)C(=O)N1N=C(c2cc(F)ccc2F)S[C@@]1(CCCN)c1ccccc1 [filanesib]
How it was run: as §1

[3] = compound: CO[C@H]1C[C@@H]2CC[C@@H](C)[C@@](O)(O2)C(=O)C(=O)N2CCCC[C@H]2C(=O)O[C@H]([C@H](C)C[C@@H]2CC[C@H](n3cnnn3)[C@H](OC)C2)CC(=O)[C@H](C)/C=C(\C)[C@@H](O)[C@@H](OC)C(=O)[C@H](C)C[C@H](C)/C=C/C=C/C=C/1C [zotarolimus]
How it was run: as §1

[4] = compound: COc1cc(C(=O)O)ccc1NC(=O)[C@@H]1N[C@@H](CC(C)(C)C)[C@](C#N)(c2ccc(Cl)cc2F)[C@H]1c1cccc(Cl)c1F [idasanutlin]
How it was run: as §1

[5] = compound: COc1cc(Nc2ncc3c(n2)-c2ccc(Cl)cc2C(c2c(F)cccc2OC)=NC3)ccc1C(=O)O [alisertib]
How it was run: as §1

[6] = compound: COc1cc2nc(-c3cc(F)ccc3O)nc(N[C@@H]3CNC[C@H]3C(C)(C)O)c2cc1OC
How it was run: as §1

[7] = compound: COc1cc2ncnc(Nc3ccc(F)c(Cl)c3)c2cc1OCCCN1CCOCC1 [gefitinib]
How it was run: as §1

[8] = compound: COc1cccc2cc(-c3nc([C@H]4CC[C@H](C(=O)O)CC4)n4ncnc(N)c34)[nH]c12
How it was run: as §1

[9] = compound: CS(=O)(=O)CCNCc1ccc(-c2ccc3ncnc(Nc4ccc(OCc5cccc(F)c5)c(Cl)c4)c3c2)o1 [lapatinib]
How it was run: as §1

[10] = compound: CS(=O)(=O)N1CCN(Cc2cc3nc(-c4cccc5[nH]ncc45)nc(N4CCOCC4)c3s2)CC1 [pictilisib]
How it was run: as §1

[11] = compound: CS(=O)(=O)c1ccc(-c2cnc(N)c(C(=O)Nc3ccccc3)n2)cc1
How it was run: as §1

[12] = compound: C[C@@H](Oc1cc(-c2cnn(C3CCNCC3)c2)cnc1N)c1c(Cl)ccc(F)c1Cl [crizotinib]
How it was run: as §1

[13] = compound: C[C@@H]1COCCN1C2=NC(=NC(=C2)C3(CC3)S(=O)(=O)C)C4=C5C=CNC5=CC=C4
How it was run: as §1

[14] = compound: C[C@H](C1=CC=C(C=C1)C(=O)NC2=C3C=CNC3=NC=C2)N
How it was run: as §1

[15] = compound: C[C@H](Nc1ncnc2nc[nH]c12)c1cc2cccc(Cl)c2c(=O)n1-c1ccccc1 [duvelisib]
How it was run: as §1

[16] = compound: Cc1cc(Nc2cc(CN3CCOCC3)c3nc(C)c(Cc4ccc(Cl)cc4F)n3n2)n[nH]1 [gandotinib]
How it was run: as §1

[17] = compound: Cc1cc(Nc2cc(N3CCN(C)CC3)nc(Sc3ccc(NC(=O)C4CC4)cc3)n2)n[nH]1 [tozasertib]
How it was run: as §1

[18] = compound: Cc1cc(SCc2sc(-c3ccc(C(F)(F)F)cc3)nc2C)ccc1OCC(=O)O
How it was run: as §1

[19] = compound: Cc1ccc(-n2nc(C(C)(C)C)cc2NC(=O)Nc2ccc(OCCN3CCOCC3)c3ccccc23)cc1 [doramapimod]
How it was run: as §1

[20] = compound: Cc1ccc(C(=O)N(CCCN)[C@@H](c2nc3cc(Cl)ccc3c(=O)n2Cc2ccccc2)C(C)C)cc1 [ispinesib]
How it was run: as §1

Chain of UniProt Q9UHB6 (Q9UHB6 whole entry, looked up): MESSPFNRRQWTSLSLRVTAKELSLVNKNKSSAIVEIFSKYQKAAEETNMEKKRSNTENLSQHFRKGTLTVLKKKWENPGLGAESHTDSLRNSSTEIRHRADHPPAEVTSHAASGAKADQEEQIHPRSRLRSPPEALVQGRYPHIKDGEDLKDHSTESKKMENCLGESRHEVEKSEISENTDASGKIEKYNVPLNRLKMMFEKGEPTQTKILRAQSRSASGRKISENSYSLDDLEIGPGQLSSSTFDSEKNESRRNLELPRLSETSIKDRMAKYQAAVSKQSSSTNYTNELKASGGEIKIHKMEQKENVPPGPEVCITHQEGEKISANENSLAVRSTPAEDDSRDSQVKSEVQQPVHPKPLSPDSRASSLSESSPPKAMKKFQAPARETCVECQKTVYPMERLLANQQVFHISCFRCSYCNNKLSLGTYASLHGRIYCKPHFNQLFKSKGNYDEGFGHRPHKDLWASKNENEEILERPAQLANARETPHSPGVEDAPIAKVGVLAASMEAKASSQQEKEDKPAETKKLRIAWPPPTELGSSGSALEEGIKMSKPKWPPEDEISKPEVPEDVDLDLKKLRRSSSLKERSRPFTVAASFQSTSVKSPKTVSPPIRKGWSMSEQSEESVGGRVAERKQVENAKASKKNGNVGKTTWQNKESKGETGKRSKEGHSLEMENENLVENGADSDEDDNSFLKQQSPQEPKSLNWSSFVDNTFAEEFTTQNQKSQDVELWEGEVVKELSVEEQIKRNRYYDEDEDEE
Chain of UniProt P50748 (P50748 whole entry, looked up): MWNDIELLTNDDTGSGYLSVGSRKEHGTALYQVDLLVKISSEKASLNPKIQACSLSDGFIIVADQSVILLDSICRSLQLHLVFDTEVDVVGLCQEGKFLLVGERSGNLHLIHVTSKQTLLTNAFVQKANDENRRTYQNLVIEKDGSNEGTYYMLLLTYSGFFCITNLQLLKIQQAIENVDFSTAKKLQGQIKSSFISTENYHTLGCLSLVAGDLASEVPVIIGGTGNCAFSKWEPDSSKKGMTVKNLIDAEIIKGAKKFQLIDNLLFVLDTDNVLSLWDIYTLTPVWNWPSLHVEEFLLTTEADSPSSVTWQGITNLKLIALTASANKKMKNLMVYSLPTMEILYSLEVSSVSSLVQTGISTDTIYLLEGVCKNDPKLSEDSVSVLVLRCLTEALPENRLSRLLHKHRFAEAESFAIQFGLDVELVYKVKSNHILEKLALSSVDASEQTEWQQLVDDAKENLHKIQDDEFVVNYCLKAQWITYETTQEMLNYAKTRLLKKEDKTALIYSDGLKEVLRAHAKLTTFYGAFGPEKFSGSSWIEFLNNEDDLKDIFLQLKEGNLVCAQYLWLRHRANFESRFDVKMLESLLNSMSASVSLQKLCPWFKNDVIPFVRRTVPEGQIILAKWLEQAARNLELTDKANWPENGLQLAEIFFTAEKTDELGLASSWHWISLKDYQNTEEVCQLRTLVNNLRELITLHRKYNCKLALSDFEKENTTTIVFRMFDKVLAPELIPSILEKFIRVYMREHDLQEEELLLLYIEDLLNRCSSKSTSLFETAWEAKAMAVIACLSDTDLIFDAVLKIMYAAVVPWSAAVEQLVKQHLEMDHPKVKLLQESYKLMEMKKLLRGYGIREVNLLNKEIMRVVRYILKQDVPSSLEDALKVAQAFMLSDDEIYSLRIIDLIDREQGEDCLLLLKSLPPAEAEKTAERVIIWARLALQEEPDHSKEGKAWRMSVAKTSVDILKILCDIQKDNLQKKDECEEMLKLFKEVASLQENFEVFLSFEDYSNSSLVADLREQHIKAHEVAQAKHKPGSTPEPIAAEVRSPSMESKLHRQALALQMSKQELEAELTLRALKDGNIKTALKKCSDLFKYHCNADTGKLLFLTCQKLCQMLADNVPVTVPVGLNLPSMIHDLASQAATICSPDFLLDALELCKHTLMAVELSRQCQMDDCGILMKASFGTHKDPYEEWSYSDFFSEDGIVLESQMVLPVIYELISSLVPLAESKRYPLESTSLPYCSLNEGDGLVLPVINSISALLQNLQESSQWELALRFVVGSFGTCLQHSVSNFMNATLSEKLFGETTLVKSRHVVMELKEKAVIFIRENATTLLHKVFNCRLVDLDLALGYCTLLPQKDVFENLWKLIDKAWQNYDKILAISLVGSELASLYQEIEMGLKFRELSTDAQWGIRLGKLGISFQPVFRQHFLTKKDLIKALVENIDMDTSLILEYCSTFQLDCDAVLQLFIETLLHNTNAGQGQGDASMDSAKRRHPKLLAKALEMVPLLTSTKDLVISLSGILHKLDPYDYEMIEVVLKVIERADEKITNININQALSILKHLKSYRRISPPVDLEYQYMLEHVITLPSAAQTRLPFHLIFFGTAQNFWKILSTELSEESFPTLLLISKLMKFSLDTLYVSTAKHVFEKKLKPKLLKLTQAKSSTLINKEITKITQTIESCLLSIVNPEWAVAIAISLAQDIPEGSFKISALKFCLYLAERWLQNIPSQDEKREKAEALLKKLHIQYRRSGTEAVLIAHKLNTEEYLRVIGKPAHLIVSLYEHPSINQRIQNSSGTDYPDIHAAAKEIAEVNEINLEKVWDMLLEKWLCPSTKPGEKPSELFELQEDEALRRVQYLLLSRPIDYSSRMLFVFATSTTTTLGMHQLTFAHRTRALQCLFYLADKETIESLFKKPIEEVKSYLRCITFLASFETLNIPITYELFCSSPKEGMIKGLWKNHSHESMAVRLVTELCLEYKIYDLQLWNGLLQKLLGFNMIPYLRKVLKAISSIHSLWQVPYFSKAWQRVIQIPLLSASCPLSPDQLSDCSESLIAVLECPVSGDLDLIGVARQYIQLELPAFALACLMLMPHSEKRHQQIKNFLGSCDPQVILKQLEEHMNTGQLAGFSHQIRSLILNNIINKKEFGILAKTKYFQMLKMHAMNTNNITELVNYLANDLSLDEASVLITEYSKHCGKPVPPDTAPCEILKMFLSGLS
Chain of UniProt Q6N075 (Q6N075 whole entry, looked up): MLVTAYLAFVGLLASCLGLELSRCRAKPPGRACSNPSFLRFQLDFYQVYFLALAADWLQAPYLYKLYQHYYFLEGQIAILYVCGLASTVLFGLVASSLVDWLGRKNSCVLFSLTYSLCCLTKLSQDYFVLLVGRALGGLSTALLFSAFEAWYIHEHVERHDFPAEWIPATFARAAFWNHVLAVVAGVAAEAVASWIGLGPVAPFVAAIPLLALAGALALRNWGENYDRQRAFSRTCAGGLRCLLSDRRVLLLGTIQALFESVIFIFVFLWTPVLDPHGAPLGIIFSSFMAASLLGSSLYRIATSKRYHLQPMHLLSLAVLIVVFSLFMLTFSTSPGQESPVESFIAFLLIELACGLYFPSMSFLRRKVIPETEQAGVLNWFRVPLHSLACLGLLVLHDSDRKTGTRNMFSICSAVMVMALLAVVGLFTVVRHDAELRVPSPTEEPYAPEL
Chain of UniProt P18065 (P18065 whole entry, looked up): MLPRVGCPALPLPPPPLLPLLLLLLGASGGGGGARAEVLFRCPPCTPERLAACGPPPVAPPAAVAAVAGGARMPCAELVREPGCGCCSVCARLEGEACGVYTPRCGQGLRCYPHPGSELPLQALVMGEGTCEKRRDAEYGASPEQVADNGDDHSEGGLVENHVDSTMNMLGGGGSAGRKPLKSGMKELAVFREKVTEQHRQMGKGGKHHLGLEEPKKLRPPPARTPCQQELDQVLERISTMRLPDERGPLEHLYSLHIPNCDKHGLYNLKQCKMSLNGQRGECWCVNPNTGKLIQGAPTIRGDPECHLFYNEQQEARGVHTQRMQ
Chain of UniProt Q8TBB5 (Q8TBB5 whole entry, looked up): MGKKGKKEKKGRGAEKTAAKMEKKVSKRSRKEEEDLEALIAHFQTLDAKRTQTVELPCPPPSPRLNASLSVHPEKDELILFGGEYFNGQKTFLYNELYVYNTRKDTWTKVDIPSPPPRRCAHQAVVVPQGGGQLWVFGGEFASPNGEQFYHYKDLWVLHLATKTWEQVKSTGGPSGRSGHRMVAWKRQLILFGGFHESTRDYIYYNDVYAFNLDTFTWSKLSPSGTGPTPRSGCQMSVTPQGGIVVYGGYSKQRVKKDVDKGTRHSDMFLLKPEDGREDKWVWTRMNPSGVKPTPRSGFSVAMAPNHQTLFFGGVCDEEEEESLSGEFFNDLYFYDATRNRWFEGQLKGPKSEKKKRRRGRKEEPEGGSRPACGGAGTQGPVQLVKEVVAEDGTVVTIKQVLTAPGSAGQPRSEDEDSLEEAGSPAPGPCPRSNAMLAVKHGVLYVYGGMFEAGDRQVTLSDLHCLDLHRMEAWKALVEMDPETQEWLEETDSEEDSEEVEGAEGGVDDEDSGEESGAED
Chain of UniProt P45984 (P45984 whole entry, looked up): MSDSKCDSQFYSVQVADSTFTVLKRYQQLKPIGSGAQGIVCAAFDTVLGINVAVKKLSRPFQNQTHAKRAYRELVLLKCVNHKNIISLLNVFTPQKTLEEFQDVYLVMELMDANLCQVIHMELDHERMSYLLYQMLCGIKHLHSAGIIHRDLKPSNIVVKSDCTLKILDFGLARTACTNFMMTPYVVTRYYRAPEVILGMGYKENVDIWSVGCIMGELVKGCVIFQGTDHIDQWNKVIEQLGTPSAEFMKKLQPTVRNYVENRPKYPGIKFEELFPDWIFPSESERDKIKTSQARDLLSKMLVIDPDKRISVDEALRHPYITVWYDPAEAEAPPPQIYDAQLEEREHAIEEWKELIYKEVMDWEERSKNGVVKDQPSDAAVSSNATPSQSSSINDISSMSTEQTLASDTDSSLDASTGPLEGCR
Chain of UniProt P29966 (P29966 whole entry, looked up): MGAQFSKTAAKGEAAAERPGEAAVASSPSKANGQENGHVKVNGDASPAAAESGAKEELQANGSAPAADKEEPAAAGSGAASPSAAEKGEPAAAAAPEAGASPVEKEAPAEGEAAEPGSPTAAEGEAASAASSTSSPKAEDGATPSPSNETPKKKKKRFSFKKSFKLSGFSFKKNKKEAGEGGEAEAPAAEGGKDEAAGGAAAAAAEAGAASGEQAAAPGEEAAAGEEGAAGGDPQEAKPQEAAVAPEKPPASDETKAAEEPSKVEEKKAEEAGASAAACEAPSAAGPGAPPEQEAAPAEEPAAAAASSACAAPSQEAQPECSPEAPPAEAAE

| Target | log2 fold change [1] | log2 fold change [2] | log2 fold change [3] | log2 fold change [4] | log2 fold change [5] | log2 fold change [6] | log2 fold change [7] | log2 fold change [8] | log2 fold change [9] | log2 fold change [10] | log2 fold change [11] | log2 fold change [12] | log2 fold change [13] | log2 fold change [14] | log2 fold change [15] | log2 fold change [16] | log2 fold change [17] | log2 fold change [18] | log2 fold change [19] | log2 fold change [20] |
| --- | --- | --- | --- | --- | --- | --- | --- | --- | --- | --- | --- | --- | --- | --- | --- | --- | --- | --- | --- | --- |
| MAST4 (UniProt O15021) | -0.023 | -0.114 | 0.035 | -0.103 | -0.073 | -0.283 | -0.031 | 0.019 | 0.046 | -0.036 | -0.041 | -0.188 | 0.064 | -0.114 | 0.091 | -0.301 | -0.03 | 0.053 | -0.088 | 0.007 |
| MFSD5 isoform 2 (UniProt Q6N075) | 0.037 | 0.018 | -0.149 | -0.058 | 0.011 | -0.026 | 0.039 | 0.12 | 0.045 | 0.062 | 0.069 | -0.039 | -0.04 | -0.046 | 0.112 | -0.045 | 0.144 | -0.004 | 0.004 | 0.051 |
| IGFBP2 (UniProt P18065) | 0.117 | -0.238 | -0.846 (active) | 0.439 | 0.11 | -0.056 | -0.228 | 0.363 | -0.025 | -0.252 | -0.205 | -0.297 | -0.051 | -0.189 | 0.173 | -0.475 | -0.083 | 0.026 | -0.305 | -0.482 |
| LMBRD2 (UniProt Q68DH5) | -0.031 | -0.095 | 0.108 | -0.012 | -0.035 | 0.025 | 0.082 | -0.021 | 0.026 | 0.057 | 0.034 | -0.156 | -0.042 | -0.152 | 0.001 | -0.049 | -0.016 | -0.065 | 0.011 | -0.328 (active) |
| MARCKS (UniProt P29966) | 0.108 | 0.004 | 0.001 | 0.062 | 0.006 | -0.016 | -0.003 | 0.069 | 0.019 | -0.225 | 0.022 | 0.198 | -0.042 | -0.191 | 0.006 | 0.234 | -0.068 | 0.025 | 0 | -0.031 |
| IPO9 (UniProt Q96P70) | 0.014 | -0.005 | 0.052 | -0.089 | -0.016 | -0.054 | 0.088 | 0.065 | 0.011 | 0.031 | -0.04 | -0.031 | 0.051 | -0.042 | 0.007 | -0.146 | 0.143 | 0.041 | 0.008 | 0.062 |
| LIMA1 isoform 4 (UniProt Q9UHB6) | -0.044 | 0.178 | 0.021 | 0.008 | -0.028 | 0.171 | 0.077 | 0.11 | -0.126 | -0.1 | -0.076 | 0.001 | -0.04 | -0.057 | 0.003 | 0.019 | 0.027 | -0.036 | -0.023 | 0.185 |
| KLHDC4 (UniProt Q8TBB5) | -0.045 | 0.435 (active) | 0.044 | 0.199 | -0.023 | 0.076 | 0.03 | 0.1 | -0.026 | 0.029 | 0.093 | 0.157 | -0.07 | 0.111 | -0.091 | 0.041 | 0.025 | 0.039 | 0.069 | 0 |
| KDM5D isoform 3 (UniProt Q9BY66) | -0.592 (active) | 0.073 | -0.053 | -0.058 | -0.044 | 0.045 | -0.021 | -0.072 | -0.047 | 0.049 | -0.004 | 0.038 | -0.005 | -0.054 | 0.057 | -0.051 | 0.212 | 0.125 | 0.108 | 0 |
| MEPCE (UniProt Q7L2J0) | -0.706 (active) | 0.042 | 0.042 | 0.036 | -0.093 | -0.167 | 0.078 | 0.013 | 0.102 | -0.013 | -0.006 | 0.111 | 0.03 | -0.005 | -0.005 | -0.051 | 0.094 | 0.04 | -0.22 | -0.065 |
| L2HGDH (UniProt Q9H9P8) | 0.096 | -0.121 | 0.07 | -0.037 | -0.019 | -0.034 | -0.01 | 0.041 | -0.069 | 0.115 | 0.04 | -0.081 | 0.124 | -0.025 | 0.063 | 0.024 | -0.082 | 0.039 | -0.02 | -0.083 |
| LONP2 (UniProt Q86WA8) | -0.002 | -0.019 | -0.02 | -0.177 | -0.115 | 0.375 | 0.129 | 0.015 | 0.1 | -0.041 | -0.004 | 0.072 | 0.026 | 0.113 | -0.017 | 0.017 | 0.073 | -0.094 | 0.073 | 0.092 |
| ITIH4 (UniProt Q14624) | 0.252 | -0.174 | -0.896 (active) | 0.184 | -0.047 | -0.146 | -0.093 | 0.277 | -0.034 | -0.241 | -0.107 | -0.102 | 0.129 | -0.005 | 0.103 | -0.387 | -0.033 | -0.031 | -0.291 | -0.402 |
| KNTC1 (UniProt P50748) | 0.03 | -0.008 | 0 | -0.082 | -0.035 | 0.036 | 0.175 | -0.037 | 0.008 | 0.007 | 0.038 | -0.178 | -0.002 | 0.045 | 0.061 | -0.162 | 0.014 | 0.012 | -0.01 | -0.086 |
| MAP3K4 isoform 2 (UniProt Q9Y6R4) | 0.004 | -0.037 | 0.003 | -0.023 | -0.043 | 0.03 | 0.034 | 0.086 | 0.024 | 0.11 | 0.012 | -0.256 (active) | 0.042 | -0.017 | 0.02 | -0.054 | 0.026 | 0 | 0.02 | 0.021 |
| MAPK9 (UniProt P45984) | -0.004 | -0.01 | -0.022 | -0.062 | -0.072 | 0.043 | 0.009 | 0.001 | -0.039 | 0.075 | 0.006 | -0.042 | 0.054 | -0.068 | 0.023 | -0.018 | -0.013 | -0.041 | 0.145 | 0.01 |
